Measurements reported in the supplement of paper PMC4188521.

compound: CCc1cnn2c(NCc3ccc[n+]([O-])c3)cc(N3CCCC[C@H]3CCO)nc12 [dinaciclib]; assay: cell viability remaining relative to DMSO control; higher = less cytotoxic (more viable cells); details: 100 nM; 24 h
Procedure, shortened: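 Cell lines from solid tumours, sourced from commercial cell banks, were treated with 100 nM of the test compound for 24 hr at a final DMSO level of ≤0.2%. ATP luminescence was measured with the CellTiter-Glo assay according to the manufacturer's instructions. Remaining viability is the ratio of light units in treated wells to those in DMSO-treated control wells, expressed as a percentage of the DMSO control. Each value is the mean of 2–6 plates, each with triplicate wells.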

Row | Target | cell viability remaining
1 | BT549 | 51.3%
2 | FADU | 31.8%
3 | H1568 | 28.7%
4 | SJRH30 | 12%
5 | OV90 | 99.8%
6 | D283MED | 43%
7 | H522 | 80.6%
8 | ES2 | 52.5%
9 | A204 | 40.8%
10 | SU8686 | 48.9%
11 | HCC1954 | 38%
12 | HCT15 | 45.4%
13 | AU565 | 39.3%
14 | COLO704 | 78.2%
15 | MFE296 | 47.4%
16 | HT144 | 48.6%
17 | NUGC4 | 108%

Row | Target | cell viability remaining
18 | BT483 | 83.9%
19 | COLO320DM | 17.1%
20 | T84 | 76.2%
21 | SCC9 | 64.4%
22 | SW403 | 74.9%
23 | COV434 | 7.7%
24 | RMGI | 83.4%
25 | WM2664 | 68.9%
26 | U87MG | 63%
27 | HT1080 | 88.8%
28 | SH4 | 64.5%
29 | SKBR3 | 51.1%
30 | H1437 | 41.9%
31 | A549 | 55.3%
32 | HOS | 36.2%
33 | HEC50B | 83.4%
34 | SKMEL24 | 81.7%
